PubChem BioAssay (NCI)
About 83,000 compounds went through this panel and 20% of them were active in at least one assay; those are over-represented in the sample as a whole.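 Results are percent growth after 48 hours of single-concentration exposure. 100 means growth as in untreated cells, lower positive values show inhibition; negative values down to -100 show cell death.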 A number with no mark means an inactive call. Calls of active or inactive are those of the source. The calls were made as follows: active = growth percent below 10; inactive = the rest.

What was measured:
Assay in all cases: NCI-60 one-dose screen, 48 h (100 = growth as untreated, 0 = no growth, -100 = all killed)
Details in all cases: 10 µM unless noted
SR leukemia = test system: SR leukemia
RPMI-8226 leukemia = test system: RPMI-8226 leukemia
OVCAR-8 ovarian = test system: OVCAR-8 ovarian
OVCAR-5 ovarian = test system: OVCAR-5 ovarian
OVCAR-4 ovarian = test system: OVCAR-4 ovarian
SK-OV-3 ovarian = test system: SK-OV-3 ovarian
OVCAR-3 ovarian = test system: OVCAR-3 ovarian
HS 578T breast = test system: HS 578T breast
NCI/ADR-RES ovarian = test system: NCI/ADR-RES ovarian
T-47D breast = test system: T-47D breast
MDA-MB-435 melanoma = test system: MDA-MB-435 melanoma
SW-620 colon = test system: SW-620 colon
MCF7 breast = test system: MCF7 breast
HCT-116 colon = test system: HCT-116 colon
HCC-2998 colon = test system: HCC-2998 colon
KM12 colon = test system: KM12 colon
IGROV1 ovarian = test system: IGROV1 ovarian
BT-549 breast = test system: BT-549 breast

Row | Compound | growth (SR leukemia) | growth (RPMI-8226 leukemia) | growth (OVCAR-8 ovarian) | growth (OVCAR-5 ovarian) | growth (OVCAR-4 ovarian) | growth (SK-OV-3 ovarian) | growth (OVCAR-3 ovarian) | growth (HS 578T breast) | growth (NCI/ADR-RES ovarian) | growth (T-47D breast) | growth (MDA-MB-435 melanoma) | growth (SW-620 colon) | growth (MCF7 breast) | growth (HCT-116 colon) | growth (HCC-2998 colon) | growth (KM12 colon) | growth (IGROV1 ovarian) | growth (BT-549 breast)
1 | CC(C)CN(C(=O)c1ccc(Cl)cc1)c1c(N)n(CC(C)C)c(=O)[nH]c1=O | 64.1% | 84.8% | 93.8% | 88.3% | 107% | 26.8% | 115% | 84.8% | 101% | 105% | 112% | 100% | 95% | 96.2% | 106% | 102% |  | 
2 | COc1ccccc1-c1c(-c2ccc(Cl)cc2)c2cc3c(cc2[nH]c1=O)OCCO3 | 45.8% | -57.2% (active) | 68.5% | 91.1% | 68.5% | 101% | 64.5% |  | 72.3% | 66% | 65.2% | 93.7% | 42% |  | 83.7% | 63.8% | 77% | 67.7%
3 | CC(=O)[C@@H]1CC[C@]2(C(=O)n3ccnc3)CC[C@]3(C)[C@H](CC[C@@H]4[C@@]5(C)Cc6c([nH]c7ccccc67)C(C)(C)[C@@H]5CC[C@]43C)[C@@H]12 | 77.7% | 72.7% | 90.7% | 105% | 85.2% | 98.3% | 79.5% | 87.1% | 90% |  | 101% | 90.8% | 71.9% | 83.9% | 109% | 84.2% | 42.6% | 
4 | CC[C@H](C)[C@@H]1NC(=O)[C@H](Cc2ccc(O)cc2)N(C)C(=O)[C@H](Cc2ccccc2)NC(=O)CN(C)C(=O)[C@@H]2CCCN2C(=O)[C@@H](Cc2ccccc2)N(C)C(=O)[C@H](CC(C)C)NC1=O | 4.5% (active) | -33.3% (active) | 5.34% (active) | -7.89% (active) | -4.8% (active) | 4.76% (active) | -10.7% (active) | -12% (active) | 70.7% |  | -46.3% (active) | 3.59% (active) | -25% (active) | 1.24% (active) | -23.9% (active) | 1.4% (active) | -8.42% (active) | 69.7%
5 | CCN1C(=O)N(CC)C2NC(SC)=NC21 (stereo not drawn) | 107% | 157% | 104% | 88.9% | 103% | 104% | 102% | 94.1% | 99.7% |  | 102% | 97.6% | 99.3% | 104% | 99.3% | 102% | 102% | 103%
6 | CCc1c(Nc2ccc(C)cc2)nc(N)[nH]c1=O | 87.9% | 103% | 102% | 101% | 108% | 114% | 119% | 111% | 106% |  | 106% | 109% | 93.7% | 98.6% |  | 102% | 102% | 101%
7 | COc1cc(-c2cc(=O)oc3cc(O)ccc23)c(OC)c2c1OCO2 | 84.2% | 60.2% | 91.6% | 91.6% | 68.9% | 125% | 92.7% | 81.9% | 92.6% |  | 101% | 96.6% | 102% |  | 97.3% | 93.8% | 91.5% | 90.9%
8 | CCCc1cc2c(cc1Br)OCO2 | 111% | 113% | 96.1% | 96.5% | 114% | 103% | 113% | 99.8% | 98.5% |  | 110% | 112% | 95% | 84.5% | 103% | 113% | 111% | 82.7%
9 | COc1ccc2c(c1)OC1=C(C(=O)OC1)C2c1cc(OC)c(OC)c(OC)c1 (stereo not drawn) | 15.3% | 11.5% | 21.1% | 32.7% | 56.3% | 13% | -55.9% (active) |  | 1.95% (active) | 66.3% |  | 23.2% | 27.1% | 19.3% | 6.19% (active) | 13.1% | 49% | 34.5%
10 | O=C1c2ccccc2-c2c1c1c(NCCCO)nc3ccccc3c1n2Cc1ccccc1 | 5.22% (active) | 46.2% | 25.9% | 45.6% | 10.7% | 23.8% | 14.4% |  | 3.37% (active) | 78.2% | 18.2% | 25.2% | -23.2% (active) | -57.3% (active) | 26.1% | 38.3% | 15.7% | -37.7% (active)
11 | C=C(C)[C@@H]1CC[C@]2(C=O)CC[C@]3(C)[C@H](CC[C@@H]4[C@@]5(C)CCCNC(C)(C)[C@@H]5CC[C@]43C)[C@@H]12 | -31.4% (active) | 12.3% | 90.9% | 93.3% | 82.3% | 106% | 77.5% | 89.1% | 85.3% |  | 66.6% | -31.4% (active) | 30% |  | 41.6% | 58.6% | 50.8% | 88.7%
12 | CCN(CC)S(=O)(=O)c1cccc([N+](=O)[O-])c1 | 103% | 93.2% | 85.7% | 109% | 95.4% | 86.9% | 108% | 97.9% | 103% |  | 99% | 100% | 103% | 80.7% | 101% | 108% | 107% | 79.1%
13 | CCCCCCN(C)Cc1ccc(OCCOc2ccc(CN(C)CCCCCC)cc2)cc1 | -43.7% (active) | -14.4% (active) | 47.7% | 42.9% | 31.4% | 48.6% | 44.9% | -22% (active) | 1.98% (active) | -13.7% (active) | -17.4% (active) | -70.2% (active) | -76.3% (active) | -96.1% (active) | -87.5% (active) | -19.3% (active) |  | 26.2%
14 | CN1CCN(C(=O)OCc2nc3c(N4CCOCC4)nc(-c4ccccc4)nc3n2C)CC1 | 2.5% (active) | -28.7% (active) | 4.37% (active) | -86.1% (active) |  | 61.5% | -81.9% (active) | -22% (active) | -16.2% (active) | -40.7% (active) | -84.1% (active) | -46.4% (active) | -64.3% (active) | -71.6% (active) | -75.4% (active) | -61.6% (active) | -96.3% (active) | -71.1% (active)
15 | CC(=O)O[C@]1(C(C)=O)CC[C@H]2[C@@H]3C=C(Cl)C4=CC(=O)CC[C@]4(C)[C@H]3CC[C@@]21C | 92.1% | 92.7% | 101% | 101% | 100% | 107% | 121% |  | 99.6% | 97.1% | 113% | 115% | 112% | 96.7% | 103% | 109% |  | 94.5%
16 | O=C(O)c1ccc[n+](CC(=O)N2CCN(c3cc4c(cc3F)c(=O)c(C(=O)O)cn4C3CC3)CC2)c1 | 17.2% | 75.4% | 79.7% | 107% |  | 109% | 55.6% | 87.9% | 94.7% | 85.9% | 67.4% | -3.29% (active) | 50.9% | 23.9% | 111% | 92.2% | 95.8% | 75.1%
17 | O=C1NC(=S)NC(=O)C1=Cc1cn(Cc2ccccn2)c2ccccc12 | 13.1% | 91.2% | 51.7% | -4.45% (active) |  | 85.5% | 33.5% | 81.9% | 85.1% | 89.8% | 21.3% | 48.3% | 34.6% | 2.36% (active) | 54.2% | 57.2% | 11.3% | 66.8%
18 | C=C(C)[C@@H]1CC[C@]2(C(=O)O)CC[C@]3(C)[C@H](CC[C@@H]4[C@@]5(C)C[C@@H](CC#Cc6ccc(Br)cc6)C(=O)C(C)(C)[C@@H]5CC[C@]43C)[C@@H]12 | 55.2% | 33.4% | 35.6% | 73.8% |  | 50.5% | 51.4% | 59% | 76.4% | 48.3% | 42.4% | 42.1% | 49% | 39.4% | 61.4% | 40.3% | 58.6% | 69.8%
